Results taken from ChEMBL document CHEMBL3988442, “University of Dundee, Small-Polar-MMV Screening Library” (2021).
Screen size: about 48,000 compounds; about 13,000 (27%) showed an effect of 50% or more. The list shows a part of the results.

Each compound was assayed on Wolbachia pipientis (assay: Anti-Wolbachia Cell-Based Screen). Settings: 5 µM.
Format: functional
Parameters: scale not given: in the data most compounds retested in dose-response had high values

Row | Structure (SMILES) | Percent Effect
1 | COc1cc(CNC(C)Cn2cccn2)cc(Cl)c1OC.Cl (stereo not given) | 86.44%
2 | O=C(N1CCOCC1)[C@@]12CCO[C@@H]1CCN(Cc1ccncc1)C2.O=C(O)C(F)(F)F.O=C(O)C(F)(F)F | 97.63%
3 | Cc1cc(Cl)ccc1C(=O)C1CCCN(Cc2cnc(N(C)C)s2)C1 (stereo not given) | 5.845%
4 | CN(C)CCN1CCN(Cc2ccco2)Cc2cccnc21.O=C(O)C(F)(F)F.O=C(O)C(F)(F)F.O=C(O)C(F)(F)F | 95.25%
5 | CC(C)CNC(=O)N1C[C@@H]2CCCN[C@@H]2C1 | -10.44%
6 | COc1ccc(CN2C[C@H]3CCC[C@@H](CN(C)C4CC4)[C@H]3C2)cn1.O=C(O)C(F)(F)F.O=C(O)C(F)(F)F | 14.86%
7 | OC[C@@H]1CN2CCN(c3ccccn3)C[C@@H]2[C@H]1c1ccccc1 | 91.03%
8 | c1cc(CN2CC[C@H]3C[C@H](c4nc(C5CC5)cs4)O[C@@H]3C2)ccn1 | 0.1706%
9 | O=S(=O)(c1ccccc1)N1C[C@@H]2CCN[C@@H]2C1 | -39.01%
10 | CC1CCN(C[C@H]2CN3CC[C@H]2C[C@@H]3CNC(=O)c2ccco2)CC1 | -5.154%
11 | O=C(NCc1ccccn1)[C@@]12CCO[C@@H]1CCN(C1CCCC1)C2.O=C(O)C(F)(F)F.O=C(O)C(F)(F)F | 86.28%
12 | Cc1ccc(N2CCCN(C(=O)c3cn(C)c4ccccc34)CC2)nn1 | 7.774%
13 | Cc1nc(CN2CCCC3(CCN(c4cccnc4)C3=O)C2)cs1.O=C(O)C(F)(F)F.O=C(O)C(F)(F)F (stereo not given) | -13.68%
14 | CC(C)(C)n1ncc2c1NC(=O)CSC2c1ccc2c(c1)OCCO2 (stereo not given) | 117.6%
15 | CN(Cc1cccnc1)[C@@H]1CN(CC2CC2)[C@@H]2CCCO[C@H]12.O=C(O)C(F)(F)F.O=C(O)C(F)(F)F.O=C(O)C(F)(F)F | -5.445%
16 | CC(C)NC(=O)NC[C@H]1C[C@@H]2CCN1C[C@@H]2CN(C)c1ccccc1 | -10.33%
17 | O=C(NCC1CC[C@@]2(CNCCOC2)O1)c1cccnc1 (stereo not given in full) | -3.368%
18 | Cn1cc(CN2CCC[C@]3(C[C@@H](Oc4ccccn4)CO3)C2)cn1.O=C(O)C(F)(F)F.O=C(O)C(F)(F)F | 98.39%
19 | CCN1C[C@H]2N(c3ncccn3)CCC[C@@]2(C(=O)NCC2CC2)C1 | 121.2%
20 | Cc1cccc(CN2CC[C@@H]3[C@@H]2CCN3C(=O)Cc2cccs2)n1.O=C(O)C(F)(F)F.O=C(O)C(F)(F)F | 101.6%
21 | CO[C@@H]1CN(Cc2scnc2C)[C@@H]2CCCO[C@@H]21.O=C(O)C(F)(F)F.O=C(O)C(F)(F)F | -11.47%
22 | O=C(C1CCC1)N1CC[C@]2(O)CCN(Cc3ncccn3)C[C@@H]2C1 | 9.794%
23 | O=C(C1CC1)N1CCN2C[C@H](c3ccccc3)[C@@H](CO)[C@H]2C1 | 105.4%
24 | CN(Cc1cncnc1)[C@H]1CN(Cc2ccco2)[C@@H]2CCCO[C@@H]21 | -12.03%
25 | CS(=O)(=O)Cc1nc(CN2CC=C(c3ccccc3)CC2)cs1 | 9.315%

Row | Structure (SMILES) | Percent Effect
26 | CN(CC1Cc2ccccc2CN1C)C(=O)Cc1cccs1 (stereo not given) | 4.108%
27 | Cc1csc(CN2C[C@@H]3CN(C)CCO[C@@H]3C2)n1 | 8.009%
28 | Cc1ccc(C(=O)N2C[C@@H]3CCN(C(C)C)C[C@@H]3C2)cn1.O=C(O)C(F)(F)F | -22.14%
29 | CCn1ccnc1CN1CCNCC1C.Cl.Cl (stereo not given) | 0.9214%
30 | Fc1ccc(CN2CCO[C@H]3[C@H](Oc4ccccn4)CC[C@@H]32)cc1.O=C(O)C(F)(F)F.O=C(O)C(F)(F)F | -5.975%
31 | FC(F)CN1CCOC(Cn2cccn2)C1 (stereo not given) | 120.3%
32 | CNCc1cn(C[C@H]2CC3CCN2C[C@@H]3C(=O)Nc2ccccc2)nn1 (stereo not given in full) | -4.498%
33 | OCCCN(CCc1cccc(F)c1)C1CC1 | 110%
34 | O=C(O)C(F)(F)F.O=C(O)C(F)(F)F.O=C1N(c2cccnc2)CCC12CCCN(Cc1ccoc1)C2 (stereo not given) | -1.124%
35 | O=C(NCc1cccnc1)[C@H]1CN2CCC1C[C@@H]2Cn1cc(CO)nn1 (stereo not given in full) | 4.498%
36 | Cl.NC1(c2nc(C(F)(F)F)cc(=O)[nH]2)CCCC1 | -15.07%
37 | CN1C[C@@H]2COC[C@]2(C(=O)NCc2cccs2)C1 | -12.7%
38 | N#Cc1ccc(S(=O)(=O)NCCn2ccnc2)cc1Cl | -8.716%
39 | COc1cc(CNC(C)Cn2cccn2)cc(OC)c1OC.Cl (stereo not given) | -0.312%
40 | O=C1CSC(c2cccs2)c2cnn(C3CCCC3)c2N1 (stereo not given) | 10.18%
41 | CCCS(=O)(=O)N1CCc2c(COCC)cncc2C1.O=C(O)C(F)(F)F | 0.2019%
42 | CCCn1cc(C(=O)NCC(=O)NC2CC2)c(C)n1 | 8.869%
43 | c1ccc(O[C@H]2CC[C@H]3[C@H]2OCCN3Cc2nccs2)nc1 | -6.34%
44 | O=C(O)C(F)(F)F.O=C(O)C(F)(F)F.c1ccc(CO[C@@H]2C[C@H]3CN(c4ncccn4)CCN3C2)nc1 | -5.237%
45 | O=C(O)C(F)(F)F.O=C(O)C(F)(F)F.O=C1CC2(CCN(Cc3cccnc3)C2)CN1c1cncnc1 (stereo not given) | -5.386%
46 | Cc1noc(C)c1CN1C[C@H](OCC(=O)N(C)C)[C@H]2OCCC[C@H]21.O=C(O)C(F)(F)F | -4.98%
47 | CC(C)(O)CNc1ccc(C#N)c(C(F)(F)F)c1 | 7.337%
48 | CCc1ccc(CN2CCN(C)c3ncccc3C2)o1.O=C(O)C(F)(F)F.O=C(O)C(F)(F)F | 45.7%
49 | O=C(O)C(F)(F)F.O=C(O)C(F)(F)F.O=C1[C@H]2CN(Cc3ccoc3)C[C@H]2CN1Cc1ccncc1 | 1.4%
50 | Cc1ccc(N2CC[C@@H]3CN(Cc4cccc(C)n4)C[C@@H]3C2)nn1.O=C(O)C(F)(F)F | -3.12%
